Compound activity deposited in PubChem by National Center for Advancing Translational Sciences (NCATS).
Lassa entry inh = inhibitors of Lassa virus binding or cell entry. Lassa virus pseudotype entry inhibition, cell reporter. actives 1.2% (n = 300,000). Potency, µM (doses to about 37.9 µM), most hits filed as inhibitors; calls by dose curve; tested in HEK293 cells; note: nearly all actives have a fitted effect of over 50% in size
Marburg entry inh = blocks Marburg virus binding to or entry into cells | Potency, µM (top dose mostly 37.8 µM), actives largely listed as inhibitors | Marburg virus pseudotyped entry inhibition, cell reporter | actives 1.8% (n = 300,000); calls by dose curve; tested in HEK293 cells
FMDV antiviral = blocks foot and mouth disease virus; FMDV antiviral cell-based qHTS; Potency, µM (series often up to 57.9 µM), usual class: inhibitors; actives 1.2% (n = 410,000); calls by dose curve; tested in HEK293T cells; note: read-out not given here; nearly all actives have a fitted effect of over 45% in size
HCMV inh = blocks human cytomegalovirus replication | HFF cells, HCMV-luciferase reporter, 72 h; hits give low values | activity change, negative = inhibition, % at 57.5 µM | actives 4.5% (n = 410,000); in the data active = activity change below about -60%; inconclusive = no clear call, values can overlap the other calls; inactive = above about -39%
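Compounds were evaluated in HFFs infected with an HCMV luciferase reporter virus (MOI 1 PFU/cell). Luciferase in lysates collected 72 h post infection served as the replication measure.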
HCV inh = inhibitors of hepatitis C virus infection | Huh7.5.1 HCVcc-Cre infection, luciferase reporter, 44 h | Potency, µM (top dose mostly 41.8 µM), most hits filed as inhibitors | actives 3.4% (n = 340,000); active = well fitted inhibition curve with a large enough effect; inconclusive = small, poorly fitted or top-dose-only effect, or another doubt; inactive = no such curve, though single readings can be large or run the other way
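Infectious HCVcc-Cre (~0.5 moi) was added to cells just after compound, with cells seeded 4 h earlier at 1,000 per well. Luciferase activity after 44 h culture reported infection; substrate was incubated 15 min at room temperature before reading.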
Numbers stand for hits; n = inactive; u = inconclusive; x = no result shown; ! = not confirmed by another sample. An excerpt weighted towards active compounds, which were near 7.9% of everything screened.

SMILES | Lassa entry inh | Marburg entry inh | FMDV antiviral | HCMV inh | HCV inh
COCCn1c(C)cc(C(=O)CSc2nc3ccccc3c(=O)n2Cc2ccco2)c1C | u | u | n | -69.5 | u
Clc1cccc(Nc2nc(-c3ccncc3)cs2)c1 | u | u | n | n | 10µM
O=C(CCCCCN1C(=O)CCC1=O)Nc1ncn[nH]1 | n | n | n | -103 | n
COc1ccc(S[C@]2(C(=O)N(C)C)CC(=O)N(c3ccc4ccccc4c3)[C@@H]2c2ccc(OC)cc2)cc1 | x | x | x | n | x
COc1cccc(CN2C(=O)CN(C3CCCCC3)C(=O)C2c2ccc(OC)c(OC)c2)c1 (stereo not given) | u | x | n | n | x
NC(=O)c1cc(-c2ccc(F)cc2)cc(-c2ccncc2)c1N | n | x | x | x | x
CN(c1cccc(Cl)c1)S(=O)(=O)c1cccc(C(=O)Nc2ccc3c(c2)CCC3)c1 | u | 2.24µM | n | -87.2 | 6.31µM
Cc1ccc(C(=O)Nc2ccc(C(=O)/C=C/c3cccs3)cc2)cc1 | u | n | n | n | n
Cc1cccc(-c2noc(CN(C(=O)c3ccc(C)c(C)c3)C(C)C)n2)c1 | u | n | u | -94.6 | x
COc1ccccc1CN1CCC2(CCC(CNC(=O)c3ccccc3N(C)C)O2)CC1 (stereo not given) | x | x | n | x | x
CCc1cc2c(nc1CC)CCN(CCC(C)=NOC[C@@H](O)[C@H]1O[C@@H]3OC(C)(C)O[C@H]3[C@@H]1O)C2 | x | n | x | x | x
O=C(C1CCN(C2CCN(Cc3ccc4c(c3)CCO4)CC2)CC1)N1CCCC1 | n | 4.47µM | n | n | u
COc1ccc(C2(c3ccc(OC)cc3)NC(=O)N(CC(=O)NC3(C#N)CCCC3)C2=O)cc1 | n | n | n | n | n
CCN1CCCC1CNC(=O)c1cnn(-c2ncc(C)c(-c3ccc(F)cc3)n2)c1C(C)C (stereo not given) | x | x | n | x | x
COc1ccc(Nc2nc3nonc3nc2N2CCCCC2)cc1 | u | u | n | u | u
COc1cc(/C=C/C(=O)c2c(O)cc(C)oc2=O)ccc1O | x | x | n | x | x
CN(C)c1ccc(CNC(=O)C2CCCN(S(=O)(=O)c3ccc4c(c3)oc(=O)n4C)C2)cc1 (stereo not given) | n | n | n | -105 | x
O=C(CCC(=O)OCCOc1ccccc1)OCCOc1ccccc1 | x | x | n | -98 | x
Cc1cccc(N2CCN(C(=O)c3nn(C)c4c3CSc3ccccc3-4)CC2C)c1 (stereo not given) | n | n | n | -62 | x
O=C(/C=C/c1ccccc1)c1c(O)n(CCc2ccccc2)c(=O)[nH]c1=O | n | u | 12.6µM | n | n
CCCc1cc(=O)oc2cc(C)cc(OCC(=O)NCCN3CCOCC3)c12 | x | x | n | n | n
O=C(CNC(=O)c1ccccc1)NCCCSc1ccccc1 | n | n | n | n | n
COc1ccc(CN2C(=O)C(CC(=O)NCCCCc3ccccc3)CC(C(=O)N(C(C)C)C(C)C)=C2C)cc1 (stereo not given) | x | x | n | n | x
O=C(c1cccc(Cl)c1)N1CCC(=O)N(C(COCc2cccc(Cl)c2)Cc2ccccc2)CC1 (stereo not given) | 14.6µM | n | n | n | u
C=CCOC(=O)N[C@@H](Cc1ccccc1)C(C(=O)OC)=C(C)NCc1ccccc1 | x | n | x | x | x
SMILES | Lassa entry inh | Marburg entry inh | FMDV antiviral | HCMV inh | HCV inh
COc1ccc(S(=O)(=O)NCC(c2ccco2)S(=O)(=O)c2cccs2)cc1F (stereo not given) | n | x | n | u | x
COc1ccccc1Cc1nc2ccccc2nc1SCC(=O)Nc1cc(Cl)ccc1OC | n | x | n | n | x
Cn1nnnc1SCCCNCc1cccc(OCc2ccc(F)cc2)c1 | n | u | n | n | x
C=CCN=C1S/C(=C/c2cccc([N+](=O)[O-])c2)C(=O)N1CC=C | x | x | u | -74 | u
CCn1c(NC(=O)c2ccc(COc3ccc(C)cc3[N+](=O)[O-])o2)nc2ccccc21 | n | u | n | -62.7 | n
NCCCn1c(C(=O)c2ccc(Cl)cc2)c2ccc([N+](=O)[O-])cc2[n+]1[O-] | x | x | n | n | 10µM
COCC(=O)Nc1cc(C(=O)NC2CCc3ccccc32)c2c(c1)nc(-c1ccncc1)n2C (stereo not given) | x | x | n | x | x
CCc1ccc(NC(=O)CC2C(=O)N(c3ccc(Cl)cc3)C(=O)N2C2CCCC2)cc1 (stereo not given) | u | x | n | u | x
Cc1ccccc1CS(=O)(=O)Cc1ccc(C(=O)NCCc2ccc(Cl)cc2)o1 | u | x | 28µM | n | x
CCc1nc2ccccc2c(C(=O)OCC(=O)N(CCOC)c2c(N)n(Cc3ccccc3)c(=O)[nH]c2=O)c1C | n | u | n | u | 14µM
Fc1ccc([C@H]2CCNCC2COc2ccc3c(c2)OCO3)cc1 (stereo not given in full) | x | x | n | x | x
Cc1sc2nc(SCC(=O)NCc3ccco3)n(Cc3ccccc3)c(=O)c2c1C | n | n | n | n | 2.24µM
O=C(COC(=O)c1cc(-c2ccccc2)nc2ccccc12)Nc1ccc2c(c1)OCO2 | n | u | n | n | n
O=C(Nc1ccc(Cn2cccn2)cc1)c1ccc(COc2cccc(Br)c2)cc1 | 5.6µM | 0.56µM | n | n | 10µM
CCOC(=O)c1c(CN2CCCCC2)n(C)c2cc(Br)c(O)c(CN(C)C)c12 | x | x | n | x | n
CC(C)c1ccc(CNc2nc(-c3ccco3)nn2S(=O)(=O)c2ccc3ccccc3c2)cc1 | n | n | n | n | x
CCOc1ccccc1CNC(=O)c1cccn1-c1nnc(N2CCCCC2)s1 | u | x | n | n | x
CCCCCc1ccc(OCCOCCn2c[n+](C)c3ccccc32)c(CCCCC)c1 | x | x | 25.1µM | x | 10µM
O=C(NC1CCSc2ccccc21)c1c(F)cccc1Cl (stereo not given) | n | n | n | n | n
O=C(Nc1ccc(NC(=O)C2CC2)cn1)c1ccccc1 | 5.6µM | u | n | n | n
CCC1CN(Cc2cn[nH]c2-c2ccccc2)Cc2cc(OC)ccc2O1 (stereo not given) | x | x | n | x | x
Cc1ccc(Cl)cc1N1CCN(C(=O)CCS(=O)(=O)c2cc(Br)cc3c2N(C(=O)C2CC2)CC3)CC1 | n | u | n | n | x
CCCn1c(CCC(=O)Nc2ccc(C)c(Cl)c2)nc2cccnc21 | n | n | n | n | x
O=C(COc1ccccc1)NC1CCN(Cc2ccccc2)CC1 | n | u | n | n | n
NC(=O)CCn1c(C(=O)c2ccc(Cl)cc2)c2ccccc2[n+]1[O-] | x | x | n | -88 | n
SMILES | Lassa entry inh | Marburg entry inh | FMDV antiviral | HCMV inh | HCV inh
CC(C)NC(=O)NC(=O)COC(=O)c1c2c(nc3ccccc13)CCC2 | x | u | 11.2µM | u | 4.47µM
COCCN1Cc2cccc(C(=O)Nc3ccc(Cl)cc3Cl)c2C1=O | n | n | n | n | x
CN(C)CCCN(C(=O)C1=COCCO1)c1nc2ccc(Br)cc2s1 | n | u | n | n | 12.6µM
Cc1ccc(C(=O)Nc2cccc(C(=O)O)c2)cc1 | 5.8µM | u | 2µM | n | n
Cc1ccc2nc(-c3ccc(O)cc3)oc2c1 | u | 5.62µM | 12.6µM | n | n
O=C(Cn1nc(-c2ccccc2Cl)ccc1=O)Nc1ccccc1-c1ccccc1 | n | n | n | -64 | u
c1ccc(-c2noc(-c3ccncc3)n2)nc1 | n | u | x | n | n
COc1cccc(N=Nc2ccc3cccnc3c2O)c1 | x | x | n | -100 | 2µM
Cc1ccc(-c2nc(=S)c3c(n2Cc2ccco2)CCCC3)cc1 | n | n | n | n | n
CCCCN1C(=O)C(CC(=O)NCC2CCCCC2)CC(C(=O)N(C)C)=C1C (stereo not given) | x | x | n | -105.3 | x
CCC(=O)N1CCc2cc(S(=O)(=O)NC(CC(C)C)C(=O)NCc3ccc(F)cc3)ccc21 (stereo not given) | n | n | n | n | x
